Inconclusive results are not listed. Activity calls are given as the source filed them. Calls come from the whole dose curve; as a rule, active = well fitted inhibition curve with a large enough effect; inconclusive = small, poorly fitted or top-dose-only effect; inactive = flat fitted curve, though single readings scatter.
Assays:
Test in all cases: qHTS profiling for inhibitors of Plasmodium falciparum proliferation (AID 504749); note: nearly all actives have a fitted effect of over 60% in size
AA1029 = settings: P. falciparum in erythrocytes, SYBR Green DNA, 72 h; series mostly up to 28.7 µM
Procedure, shortened: (§1)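 Each compound contacts P. falciparum-infected red blood cells for 72 h at 37 C; lysis buffer (Tris, EDTA, saponin, Triton X, SYBR Green I) is added and fluorescence measured next morning; values normalized to controls.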

C2A = settings: P. falciparum in erythrocytes, SYBR Green DNA, 72 h; series mostly up to 28.7 µM
Procedure, shortened: as §1

CP211 = settings: P. falciparum in erythrocytes, SYBR Green DNA, 72 h; series mostly up to 28.7 µM
Procedure, shortened: as §1

CP217 = settings: P. falciparum in erythrocytes, SYBR Green DNA, 72 h; series mostly up to 28.7 µM
Procedure, shortened: as §1

CP250 = settings: P. falciparum in erythrocytes, SYBR Green DNA, 72 h; series mostly up to 12.8 µM
Procedure, shortened: as §1

CP252 = settings: P. falciparum in erythrocytes, SYBR Green DNA, 72 h; series mostly up to 12.8 µM
Procedure, shortened: as §1

CP256 = settings: P. falciparum in erythrocytes, SYBR Green DNA, 72 h; series mostly up to 28.7 µM
Procedure, shortened: as §1

CP269 = settings: P. falciparum in erythrocytes, SYBR Green DNA, 72 h; series mostly up to 28.7 µM
Procedure, shortened: as §1

CP297 = settings: P. falciparum in erythrocytes, SYBR Green DNA, 72 h; series mostly up to 28.7 µM
Procedure, shortened: as §1

CP315 = settings: P. falciparum in erythrocytes, SYBR Green DNA, 72 h; series mostly up to 28.7 µM
Procedure, shortened: as §1

CP325 = settings: P. falciparum in erythrocytes, SYBR Green DNA, 72 h; series mostly up to 28.7 µM
Procedure, shortened: as §1

CP329 = settings: P. falciparum in erythrocytes, SYBR Green DNA, 72 h; series mostly up to 28.7 µM
Procedure, shortened: as §1

DIV14 = settings: P. falciparum in erythrocytes, SYBR Green DNA, 72 h; series mostly up to 28.7 µM
Procedure, shortened: as §1

DIV17 = settings: P. falciparum in erythrocytes, SYBR Green DNA, 72 h; series mostly up to 28.7 µM
Procedure, shortened: as §1

FAB9 = settings: P. falciparum in erythrocytes, SYBR Green DNA, 72 h; series mostly up to 28.7 µM
Procedure, shortened: as §1

N140 = settings: P. falciparum in erythrocytes, SYBR Green DNA, 72 h; series mostly up to 28.7 µM
Procedure, shortened: as §1

P93_24 = settings: P. falciparum in erythrocytes, SYBR Green DNA, 72 h; series mostly up to 28.7 µM
Procedure, shortened: as §1

PC15 = settings: P. falciparum in erythrocytes, SYBR Green DNA, 72 h; series mostly up to 28.7 µM
Procedure, shortened: as §1

SC27B = settings: P. falciparum in erythrocytes, SYBR Green DNA, 72 h; series mostly up to 28.7 µM
Procedure, shortened: as §1

TAB165 = settings: P. falciparum in erythrocytes, SYBR Green DNA, 72 h; series mostly up to 28.7 µM
Procedure, shortened: as §1

Measured: Potency

C[C@]12CC[C@H]3[C@@H](CCC4=CC(=O)CC[C@@]43C)[C@@H]1CC[C@@H]2O
inactive: all assays above
